MARV entry inh – Marburg virus entry inhibition; Marburg virus pseudotyped entry inhibition, cell reporter; Potency, µM (doses to about 37.8 µM), for the others: top-dose activity change, negative = inhibition, most hits filed as inhibitors; actives 1.8% (n = 300,000); calls by dose curve; tested in HEK293 cells
Lassa entry inh – blocks Lassa virus binding to or entry into cells; Lassa virus pseudotype entry inhibition, cell reporter; Potency, µM (titrated, usually from 37.9 µM), inactives show at the highest dose activity change, negative = inhibition, actives largely listed as inhibitors; actives 1.2% (n = 300,000); AID 540256; calls by dose curve; tested in HEK293 cells; further: nearly all actives have a fitted effect of over 50% in size
HCV inhibitor – HCV inhibition | AID 651820 | Potency, µM (series often up to 41.8 µM), for inactives: top-dose activity change, negative = inhibition, actives largely listed as inhibitors | actives 3.4% (n = 340,000) | Huh7.5.1 HCVcc-Cre infection, luciferase reporter, 44 h; active means well fitted inhibition curve with a large enough effect; inconclusive means small, poorly fitted or top-dose-only effect, or another doubt; inactive means no such curve, though single readings can be large or run the other way
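Luciferase read-out (15 sec integration) after a 15 min room-temperature substrate step quantifies HCVcc-Cre infection. Cells, 1,000 per well, had compound added 4 h post-plating, then virus at ~0.5 moi, and were cultured 44 h.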
VACV mCherry inh – vaccinia inhibition (mCherry reporter). AID 720579. actives 0.63% (n = 310,000). Vaccinia virus mCherry reporter infection, fluorescence. Potency, µM (series often up to 36.5 µM), for the others: at the top dose activity change, negative = inhibition, usual class: inhibitors; calls by dose curve; tested in A549 cells; further: nearly all actives have a fitted effect of over 35% in size
FMDV antiviral – antivirals against foot and mouth disease virus. actives 1.2% (n = 410,000). Potency, µM (titrated, usually from 57.9 µM), without a hit: at the top dose activity change, negative = inhibition, actives largely listed as inhibitors. FMDV antiviral cell-based qHTS. AID 1159524; calls by dose curve; tested in HEK293T cells; further: read-out not given here; nearly all actives have a fitted effect of over 45% in size
Vaccinia Venus – inhibitors of vaccinia virus (Venus reporter); Vaccinia virus Venus reporter expression, fluorescence; Potency, µM (series often up to 36.5 µM), for inactives: at the highest dose activity change, negative = inhibition, usual class: inhibitors; actives 0.46% (n = 330,000); calls by dose curve; tested in A549 cells; further: nearly all actives have a fitted effect of over 30% in size
Starred values were filed as active, the others as inactive; ! = a repeat was not active; [ ] = another dose, or the depositor's remark. Compounds with a hit are over-represented: about 5.3% of the library has one in this group of screens. On the % scale 0 is the no-effect control and ±100 the full control effect; potency means the concentration at half of the fitted maximal effect.

For O=C(CCc1cccnc1)NCC1Cc2cccc(-c3ncccn3)c2O1 (stereo not given) the results were VACV mCherry inh -2%, FMDV antiviral -10% and Vaccinia Venus 18%.
For Cc1c(Br)c([N+](=O)[O-])nn1CCCC(=O)N1CCN(c2ccccc2)CC1 the results were MARV entry inh 13µM*, Lassa entry inh 15%, HCV inhibitor 3%, VACV mCherry inh -28%, FMDV antiviral -13% and Vaccinia Venus -9%.
`COc1ccc(OC)c(-c2ccc(O)c(CN3CCc4c([nH]c5ccccc45)C3)c2)c1` gave VACV mCherry inh -9%, FMDV antiviral -11% and Vaccinia Venus -7%.
`COc1cccc(/C=N/NC(=O)c2c(-c3ccccc3)noc2C)c1OC` gave MARV entry inh 4%, Lassa entry inh -5%, HCV inhibitor 2%, VACV mCherry inh -14%, FMDV antiviral 0% and Vaccinia Venus -9%.
Screening C=CCn1c(=O)c2ccccc2n2c(SCC(=O)Nc3sc(C(=O)N(CC)CC)c(C)c3C(=O)OCC)nnc12 returned MARV entry inh inconclusive, Lassa entry inh -28%, HCV inhibitor 6.3µM*! and FMDV antiviral 0%.
Screening O=C1C=C(Nc2ccccc2O)c2ccccc2C1=O returned MARV entry inh inconclusive, Lassa entry inh inconclusive, HCV inhibitor inconclusive, VACV mCherry inh 5µM*, FMDV antiviral inconclusive and Vaccinia Venus inconclusive.
`O=C(NCC(c1ccc2c(c1)OCO2)N1CCOCC1)C(=O)Nc1ccc(Cl)cc1` (stereo not given) gave Lassa entry inh 3%[46.1 µM], VACV mCherry inh -9%, FMDV antiviral -13% and Vaccinia Venus -13%.
Screening Cc1cnc(-n2ncc(C(=O)NCCc3cccnc3)c2C)nc1-c1cccs1 returned VACV mCherry inh inconclusive, FMDV antiviral -5% and Vaccinia Venus -19%.
`CCn1c(C)c(C)c2cc(C(=O)NCc3ccc(OC)cc3OC)ccc21` gave Lassa entry inh 5%[46.1 µM], VACV mCherry inh -14%, FMDV antiviral -2% and Vaccinia Venus -4%.
CCc1ccc(-n2nc3cc(C)c(NC(=O)c4cc(Cl)ccc4OC)cc3n2)cc1 was read as MARV entry inh inconclusive, Lassa entry inh 1%[46.1 µM], VACV mCherry inh -10%, FMDV antiviral -6% and Vaccinia Venus -5%.
CC(NC(=O)Cn1c(=O)[nH]c2ccsc2c1=O)C12CC3CC(CC(C3)C1)C2 (stereo not given) was read as MARV entry inh -24%, Lassa entry inh 6%, HCV inhibitor 2% and FMDV antiviral inconclusive.
Screening COc1cc(/C=C2\C(=O)ON=C2c2ccccc2)cc(Cl)c1O returned MARV entry inh -4%[46.1 µM], Lassa entry inh 2%, HCV inhibitor 11%, VACV mCherry inh 14%, FMDV antiviral 7.1µM* and Vaccinia Venus 40%.
Screening CSc1cccc(NC(=O)c2ccc(CN3CCc4ccccc4C3)cc2)c1 returned MARV entry inh inconclusive, Lassa entry inh inconclusive, HCV inhibitor 8.9µM*, VACV mCherry inh -19%, FMDV antiviral inconclusive and Vaccinia Venus inconclusive.
For COc1ccc(COC(=O)C2=C(C)NC(=O)NC2c2ccc(O)c(OC)c2)cc1 (stereo not given) the results were MARV entry inh -8%, Lassa entry inh inconclusive, HCV inhibitor -17%, VACV mCherry inh inactive and Vaccinia Venus -17%.
Screening COc1ccccc1-c1ccc(C(=O)N2CCC(N3CCc4ccccc4C3)CC2)c(N(C)CC2COCCO2)n1 (stereo not given) returned VACV mCherry inh -1%, FMDV antiviral 1% and Vaccinia Venus 12%.
For CN1CCN(c2nnc(-c3ccc(Cl)cc3)c3ccccc23)CC1 the results were HCV inhibitor inconclusive and FMDV antiviral -26%.
C=CCNc1nnc(S[C@@H]2CC(=O)N(c3ccc(OC)cc3)C2=O)s1 was read as MARV entry inh -8%.
Cc1ccc(N=C2NC(=O)S/C2=C\c2ccco2)cc1 was read as MARV entry inh 0%, Lassa entry inh 6%, HCV inhibitor inconclusive and FMDV antiviral -6%.
CCOc1ccc(CNC(=O)c2ccc(Sc3ccc(C)cc3)c(NC(C)=O)c2)cc1OC was read as MARV entry inh inconclusive, Lassa entry inh -1%, HCV inhibitor inconclusive, VACV mCherry inh inactive, FMDV antiviral inconclusive and Vaccinia Venus -22%.
Nc1nn(-c2ccccc2)c(N)c1N=Nc1ccc2c(c1)OCO2 was read as MARV entry inh 8.9µM*, Lassa entry inh inconclusive, HCV inhibitor inconclusive, VACV mCherry inh inconclusive, FMDV antiviral -15% and Vaccinia Venus inconclusive.
Screening CC(C)c1nc2sc3c(SCC(=O)NCc4ccco4)ncnc3c2c2c1CCC2 returned MARV entry inh inconclusive, Lassa entry inh inconclusive, HCV inhibitor inconclusive, FMDV antiviral inconclusive and Vaccinia Venus 14µM*.
Screening CN(C)c1ccc(/C=C/c2cnnc3ccccc23)cc1 returned VACV mCherry inh -5% and Vaccinia Venus 68%.
Screening CCOc1ccc(S(=O)(=O)/N=C(\N)c2ccccc2)cc1 returned MARV entry inh 0%[46.1 µM], Lassa entry inh 13µM*, HCV inhibitor inconclusive, VACV mCherry inh inconclusive, FMDV antiviral -13% and Vaccinia Venus -7%.
Screening CNC(=O)NC1CCCC(C2=NC(C)=NCC2)C1 (stereo not given) returned MARV entry inh 5%.
For CN(C)CCCN(C(=O)c1cc(-c2cccs2)nc2ccccc12)c1nc2ccc(F)cc2s1 the results were MARV entry inh inconclusive, Lassa entry inh 6.3µM*, HCV inhibitor inconclusive, VACV mCherry inh inconclusive, FMDV antiviral -17% and Vaccinia Venus inconclusive.
`Nc1c(Cl)ncnc1NCc1cccnc1` gave MARV entry inh -6%[46.1 µM], Lassa entry inh 8%[46.1 µM], HCV inhibitor -5%, VACV mCherry inh inactive, FMDV antiviral -23% and Vaccinia Venus 2%.
COC(=O)C1=C(C)N(Cc2ccccc2)C(=NCc2cccc(C(F)(F)F)c2)N[C@H]1c1cccc(C(F)(F)F)c1 was read as HCV inhibitor 42%[8.37 µM], VACV mCherry inh 10µM*, FMDV antiviral 40µM* and Vaccinia Venus 28µM*.
For COc1ccc(N=C2NC(=O)/C(=C/C=C/c3ccccc3)S2)cc1 the results were MARV entry inh -9%, Lassa entry inh 1µM*, HCV inhibitor inconclusive, VACV mCherry inh -17%, FMDV antiviral -1% and Vaccinia Venus -12%.
For O=C(Nc1ccc(NC(=O)C2CC2)nc1)c1ccccn1 the results were MARV entry inh inconclusive, Lassa entry inh inconclusive, HCV inhibitor 10%, VACV mCherry inh -18%, FMDV antiviral -21% and Vaccinia Venus -16%.
Screening C=CCn1c(SCc2c(C)noc2C)nc2sc3c(c2c1=O)CCCCC3 returned MARV entry inh inconclusive, Lassa entry inh -25%, HCV inhibitor inconclusive and FMDV antiviral inconclusive.
For CCOc1ccc2nc(NC(=O)c3ccc(OC)c(S(=O)(=O)N4CCOCC4)c3)sc2c1 the results were MARV entry inh inconclusive, Lassa entry inh inconclusive, HCV inhibitor -28% and FMDV antiviral inconclusive.
